Source: PubChem BioAssay (EPA / NIEHS)
Records with an inconclusive call do not appear. Calls of active or inactive are those of the source. The calls were made as follows, unless noted: active = hit-call score of the fitted dose curve at least 0.9, where 1 is the maximum; inactive = score below 0.9.

Key:
[1] = ACEA_ER_80hr: ACEA Biosciences xCELLigence Real-Time Cell Analysis on Estrogen Receptor Agonism for Proliferation (AID 2282667; active = hit-call score of the fitted dose curve at least 0.9, where 1 is the maximum); details: T47D proliferation, impedance (xCELLigence), 80 h
Procedure, shortened: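 Estrogen-driven proliferation is captured as electrode impedance in T47D cells 80 h after compound addition. Test articles ran at 8 concentrations, 1:4 dilutions from 100 uM final, in two replicate plates.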

[2] = ATG_CRE_CIS: Attagene CIS-FACTORIAL HepG2 Assay for human cAMP Responsive Element (CRE) binding protein 3 (AID 2282926); details: HepG2 CRE cis-reporter, Attagene multiplexed mRNA; actives raise or lower the signal
Procedure, shortened: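 Transfected HepG2 were treated for 24 hours, then RNA was extracted and reporter cDNA amplified with sequence-specific primers. Labelled fragments were separated by capillary electrophoresis, and the CRE signal was fitted bidirectionally with DMSO as baseline.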

[3] = target: CCAAT/enhancer-binding protein beta (Homo sapiens) (UniProt P17676); assay: ATG_C_EBP_CIS: Attagene CIS-FACTORIAL HepG2 Assay for human CCAAT/Enhancer Binding Protein (C/EBP) beta (AID 2282927); details: HepG2 Attagene cis-factorial transcription factor reporter; actives raise or lower the signal
CCAAT/enhancer-binding protein beta (Homo sapiens), sequence (P17676 whole entry, looked up): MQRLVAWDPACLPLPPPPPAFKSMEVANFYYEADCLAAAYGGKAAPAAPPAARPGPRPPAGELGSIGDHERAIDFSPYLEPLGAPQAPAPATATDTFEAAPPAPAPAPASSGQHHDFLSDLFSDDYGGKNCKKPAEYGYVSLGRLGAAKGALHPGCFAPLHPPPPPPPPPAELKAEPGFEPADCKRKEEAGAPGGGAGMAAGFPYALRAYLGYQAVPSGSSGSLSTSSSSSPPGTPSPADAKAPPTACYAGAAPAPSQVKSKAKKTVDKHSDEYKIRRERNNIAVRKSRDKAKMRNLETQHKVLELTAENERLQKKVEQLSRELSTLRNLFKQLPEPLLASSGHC
Procedure, shortened: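 RT-PCR/capillary electrophoresis fluorescence of reporter mRNA, 24 h post-dose, in HepG2 cells carrying transfected cis-promoter reporter units. Bidirectional curve fitting against DMSO baseline captures gain or loss of signal.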

[4] = ATG_CMV_CIS: Attagene CIS-FACTORIAL HepG2 Assay for human CMV (Internal Marker) (AID 2282928); details: HepG2 CMV promoter reporter, transcription factor profiling; actives raise or lower the signal;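 also: endpoint acts as a background internal control marker rather than a target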
Procedure, shortened: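 After transient transfection of HepG2 with reporter transcription units driven by cis-regulatory promoters, cells receive test chemical for 24 h. Labeled reporter amplicons, digested with HpaI, are sized and quantified by capillary electrophoresis against DMSO.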

[5] = ATG_DR4_LXR_CIS: Attagene CIS-FACTORIAL HepG2 Assay for human Liver X Receptor (LXR), DR4 submotif (AID 2282929); details: HepG2 Attagene DR4 cis-reporter, mRNA transcription; actives raise or lower the signal
Procedure, shortened: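 HepG2 cells transiently transfected with cis-promoter-driven multiplexed reporter units (DR4 element) were dosed for 24 h. Reporter mRNA was quantified by RT-PCR, fluorescent primer extension, HpaI digestion and capillary electrophoresis; bidirectional fitting versus DMSO baseline.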

[6] = target: Aryl hydrocarbon receptor (Homo sapiens) (UniProt P35869); assay: ATG_Ahr_CIS: Attagene CIS-FACTORIAL HepG2 Assay for human Aryl Hydrocarbon Receptor (Ahr) (AID 2282930); details: HepG2 AhR cis-factorial reporter transcription; actives raise or lower the signal
Aryl hydrocarbon receptor (Homo sapiens), sequence (P35869 whole entry, looked up): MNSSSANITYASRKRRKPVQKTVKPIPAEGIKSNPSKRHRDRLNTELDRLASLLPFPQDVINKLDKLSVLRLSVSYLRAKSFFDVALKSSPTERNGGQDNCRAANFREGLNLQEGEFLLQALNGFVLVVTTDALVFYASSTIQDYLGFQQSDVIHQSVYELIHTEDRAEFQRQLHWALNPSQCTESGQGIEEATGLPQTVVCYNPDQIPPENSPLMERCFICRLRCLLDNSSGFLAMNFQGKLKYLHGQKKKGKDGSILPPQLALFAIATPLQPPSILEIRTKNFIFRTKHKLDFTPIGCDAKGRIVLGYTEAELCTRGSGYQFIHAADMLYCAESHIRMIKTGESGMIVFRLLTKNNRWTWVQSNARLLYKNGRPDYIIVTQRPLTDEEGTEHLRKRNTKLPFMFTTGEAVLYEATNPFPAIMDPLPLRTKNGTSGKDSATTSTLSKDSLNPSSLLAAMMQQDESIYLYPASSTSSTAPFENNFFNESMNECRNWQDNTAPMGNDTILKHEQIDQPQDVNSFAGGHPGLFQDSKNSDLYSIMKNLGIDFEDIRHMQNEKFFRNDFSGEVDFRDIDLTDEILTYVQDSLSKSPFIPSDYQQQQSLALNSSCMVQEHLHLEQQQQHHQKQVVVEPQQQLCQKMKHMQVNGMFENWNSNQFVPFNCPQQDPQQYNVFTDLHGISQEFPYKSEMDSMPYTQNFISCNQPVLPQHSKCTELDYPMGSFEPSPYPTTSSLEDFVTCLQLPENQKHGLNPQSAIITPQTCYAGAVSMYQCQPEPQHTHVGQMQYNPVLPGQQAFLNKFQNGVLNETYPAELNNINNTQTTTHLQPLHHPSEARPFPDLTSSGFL
Procedure, shortened: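 HepG2 cells transiently transfected with cis-element-driven multiplexed reporter transcription units; endogenous transcription factor activity measured as reporter mRNA 24 h after dosing. RT-PCR, 6-FAM labelling, HpaI digestion, capillary electrophoresis; bidirectional fitting versus DMSO baseline.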

[7] = ATG_AP_1_CIS: Attagene CIS-FACTORIAL HepG2 Assay for human Activator Protein 1 (AP-1) (AID 2282931); details: HepG2 Attagene cis-factorial AP-1 reporter mRNA; actives raise or lower the signal
Procedure, shortened: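 HepG2 cells transiently transfected with cis-element-driven multiplex reporter units; 24 h compound exposure. Reporter mRNA quantified by RT-PCR, FAM-labelled fragments resolved by capillary electrophoresis; bidirectional fit versus DMSO baseline.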

[8] = ATG_AP_2_CIS: Attagene CIS-FACTORIAL HepG2 Assay for human Activator Protein 2 (AP-2) (AID 2282932); details: HepG2 AP-2 cis-reporter, Attagene transcription factor profiling; actives raise or lower the signal
Procedure, shortened: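 HepG2 cells were transiently transfected with multiple cis-promoter reporter transcription units and dosed for 24 h. Reporter mRNA was measured by RT-PCR with capillary electrophoresis fluorescence; bidirectional fits relative to DMSO baseline.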

[9] = ATG_BRE_CIS: Attagene CIS-FACTORIAL HepG2 Assay for human Bone Morphogenetic Protein (BMP) Response Element (BRE) (AID 2282933); details: HepG2 BMP response element reporter, Attagene transcription factor profiling; actives raise or lower the signal
Procedure, shortened: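 After a 24 h chemical treatment, transiently transfected HepG2 cells were lysed for RNA; reporter transcripts were quantified by fluorescent RT-PCR and capillary electrophoresis, normalised to DMSO.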

[10] = target: Retinoic acid receptor alpha (Homo sapiens) (UniProt P10276); assay: ATG_DR5_RAR_CIS: Attagene CIS-FACTORIAL HepG2 Assay for human Retinoic Acid Receptor Alpha (RARE), DR5 submotif (AID 2282934); details: HepG2 Attagene cis-factorial RARE DR5 reporter, mRNA; actives raise or lower the signal
Retinoic acid receptor alpha (Homo sapiens), sequence (P10276 whole entry, looked up): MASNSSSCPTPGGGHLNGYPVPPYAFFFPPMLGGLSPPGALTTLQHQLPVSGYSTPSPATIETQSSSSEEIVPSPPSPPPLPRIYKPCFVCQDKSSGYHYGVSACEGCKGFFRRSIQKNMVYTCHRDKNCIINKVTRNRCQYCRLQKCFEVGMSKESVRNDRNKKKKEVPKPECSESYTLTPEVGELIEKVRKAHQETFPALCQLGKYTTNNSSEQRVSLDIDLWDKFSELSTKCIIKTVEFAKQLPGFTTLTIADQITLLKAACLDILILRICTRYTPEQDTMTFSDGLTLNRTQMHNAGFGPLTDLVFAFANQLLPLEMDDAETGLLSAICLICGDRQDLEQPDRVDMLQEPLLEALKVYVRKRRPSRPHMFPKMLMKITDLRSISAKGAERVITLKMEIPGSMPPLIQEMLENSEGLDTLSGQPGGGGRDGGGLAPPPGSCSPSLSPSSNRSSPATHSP
Procedure, shortened: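 HepG2 cells transiently transfected with multiplexed reporter units under cis (DR5 RARE) promoters, so endogenous transcription factor activity is measured. After 24 h compound exposure, reporter mRNA is quantified by RT-PCR with fluorescent labelling and capillary electrophoresis; bidirectional fitting versus DMSO.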

[11] = target: Transcription factor E2F1 (Homo sapiens) (UniProt Q01094); assay: ATG_E2F_CIS: Attagene CIS-FACTORIAL HepG2 Assay for human E2F Transcription Factor 1 (AID 2282935); details: HepG2 Attagene cis-reporter, E2F reporter RNA transcripts; actives raise or lower the signal
Transcription factor E2F1 (Homo sapiens), sequence (Q01094 whole entry, looked up): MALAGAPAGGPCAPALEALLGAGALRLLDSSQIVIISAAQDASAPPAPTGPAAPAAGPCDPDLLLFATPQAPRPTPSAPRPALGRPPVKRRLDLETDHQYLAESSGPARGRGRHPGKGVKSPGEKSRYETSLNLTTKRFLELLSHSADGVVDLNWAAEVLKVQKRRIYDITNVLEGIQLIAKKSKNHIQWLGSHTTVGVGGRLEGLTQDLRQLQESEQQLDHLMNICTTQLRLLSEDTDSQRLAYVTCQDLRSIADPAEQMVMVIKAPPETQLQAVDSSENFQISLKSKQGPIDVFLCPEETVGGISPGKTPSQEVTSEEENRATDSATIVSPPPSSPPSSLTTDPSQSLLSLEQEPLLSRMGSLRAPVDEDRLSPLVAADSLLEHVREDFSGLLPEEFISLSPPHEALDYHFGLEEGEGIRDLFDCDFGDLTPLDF
Procedure, shortened: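 HepG2 cells transiently transfected with multiplexed cis-element reporter units, dosed for 24 h. Reporter mRNA measured by RT-PCR, 6-FAM primer-extension labeling, HpaI digestion and capillary electrophoresis; bidirectional fit versus DMSO baseline.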

[12] = ATG_E_Box_CIS: Attagene CIS-FACTORIAL HepG2 Assay for human Enhancer Box (E-box) (AID 2282936); details: HepG2 E-box cis-reporter transcription, actives raise or lower the signal
Procedure, shortened: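 HepG2 cells transiently transfected with multiplexed cis-element reporter units sensing endogenous transcription factor activity; 24 h compound exposure. Reporter mRNA measured by RT-PCR, 6-FAM primer extension, HpaI digestion and capillary electrophoresis; bidirectional fit versus DMSO.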

[13] = ATG_M_61_CIS: Attagene CIS-FACTORIAL HepG2 Assay for M61 Transcription Factor (Internal Marker) (AID 2282937); details: HepG2 Attagene CIS-FACTORIAL M61 internal marker reporter; actives raise or lower the signal
Procedure, shortened: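 HepG2 cells transiently transfected with cis-element-driven multiple reporter transcription units, dosed for 24 h. Reporter mRNA measured by RT-PCR, 6-FAM primer-extension labelling, HpaI digestion and capillary electrophoresis; bidirectional fit versus DMSO baseline.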

[14] = ATG_EGR_CIS: Attagene CIS-FACTORIAL HepG2 Assay for human Early Growth Response 1 (EGR1) (AID 2282938); details: HepG2 Attagene CIS-FACTORIAL EGR reporter mRNA; actives raise or lower the signal
Procedure, shortened: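 HepG2 cells transiently transfected with cis-promoter-driven multiplexed reporter transcription units; reporter mRNA measured 24 h after compound dosing by RT-PCR, 6-FAM primer extension, HpaI digestion and capillary electrophoresis. Bidirectional fit versus DMSO baseline.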

[15] = ATG_M_19_CIS: Attagene CIS-FACTORIAL HepG2 Assay for M19 Transcription Factor (Internal Marker) (AID 2282939); details: HepG2 Attagene CIS-FACTORIAL M19 internal marker reporter; actives raise or lower the signal
Procedure, shortened: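 In this multiplexed cell assay, transiently transfected HepG2 reporter units report endogenous transcription-factor activity; after 24 hours of treatment, labelled reporter cDNA fragments are quantified by capillary electrophoresis and fitted bidirectionally against DMSO.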

[16] = ATG_ERE_CIS: Attagene CIS-FACTORIAL HepG2 Assay for Estrogen Response Element (ERE) (AID 2282940); details: HepG2 ERE cis-reporter, Attagene RNA transcript; actives raise or lower the signal
Procedure, shortened: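 Measuring endogenous transcription factor output, the assay doses transfected HepG2 cells for 24 hours and quantifies reporter transcripts by fluorescent RT-PCR and capillary electrophoresis, with DMSO as baseline.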

[17] = ATG_Ets_CIS: Attagene CIS-FACTORIAL HepG2 Assay for human Erythroblast Transformation Specific (ETS) (AID 2282941); details: HepG2 ETS cis-reporter transcription, actives raise or lower the signal
Procedure, shortened: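 Human HepG2 hepatoma cells were transiently transfected with promoter-driven reporter constructs and treated for 24 hours. Reporter transcripts were quantified by RT-PCR with fluorescent primer extension; bidirectional curve fitting used DMSO as reference.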

[18] = target: Hepatocyte nuclear factor 3-beta (Homo sapiens) (UniProt Q9Y261); assay: ATG_FoxA2_CIS: Attagene CIS-FACTORIAL HepG2 Assay for human Forkhead box A2 (FOXA2) (AID 2282942); details: HepG2 cis-reporter transcription factor activity, 24 h; actives raise or lower the signal
Hepatocyte nuclear factor 3-beta (Homo sapiens), sequence (Q9Y261 whole entry, looked up): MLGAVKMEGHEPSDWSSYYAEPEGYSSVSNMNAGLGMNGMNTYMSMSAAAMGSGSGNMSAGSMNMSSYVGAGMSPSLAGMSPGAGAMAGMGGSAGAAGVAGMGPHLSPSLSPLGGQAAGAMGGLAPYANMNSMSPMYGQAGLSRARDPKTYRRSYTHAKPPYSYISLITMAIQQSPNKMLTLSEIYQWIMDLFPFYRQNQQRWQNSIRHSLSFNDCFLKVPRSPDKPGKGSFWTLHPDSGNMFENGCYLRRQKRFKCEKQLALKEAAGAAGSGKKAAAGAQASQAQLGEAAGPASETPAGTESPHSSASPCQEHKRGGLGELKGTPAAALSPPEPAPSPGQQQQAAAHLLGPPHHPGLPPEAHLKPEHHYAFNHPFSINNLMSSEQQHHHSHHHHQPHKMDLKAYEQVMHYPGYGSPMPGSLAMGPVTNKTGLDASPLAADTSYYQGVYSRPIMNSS
Procedure, shortened: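 HepG2 cells transiently transfected with multiple cis-regulated reporter transcription units, dosed for 24 h. Reporter mRNA measured by RT-PCR, 6-FAM labelling, HpaI digestion and capillary electrophoresis; bidirectional fitting against DMSO baseline.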

[19] = ATG_FoxO_CIS: Attagene CIS-FACTORIAL HepG2 Assay for human Forkhead box O (FoxO) (AID 2282943); details: HepG2 Attagene cis-reporter, FoxO element, mRNA; actives raise or lower the signal
Procedure, shortened: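 HepG2 cells transiently transfected with cis-promoter-driven multiple reporter transcription units; 24 h after chemical dosing, reporter mRNA quantified by RT-PCR, fluorescent primer extension, HpaI digestion and capillary electrophoresis. Bidirectional fitting versus DMSO baseline.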

[20] = ATG_GATA_CIS: Attagene CIS-FACTORIAL HepG2 Assay for human GATA Binding Protein (AID 2282944); details: HepG2 GATA cis-element reporter, Attagene multiplex mRNA; actives raise or lower the signal
Procedure, shortened: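 Measures endogenous transcription factor-driven reporter mRNA in HepG2 cells transiently carrying cis-regulated constructs. 24 h dosing; RNA via oligo(dT) reverse transcription, PCR, HpaI digestion, capillary electrophoresis; fitted relative to DMSO.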

Measured: AC50

CCCCCCCCCc1ccc(OCCO)cc1
inactive: [6] | [10] | [11] | [13] | [14] | [16] | [20]
active: [1] 278 nM | [2] 22.8 µM | [3] 4.25 µM | [4] 13.3 µM | [5] 19.3 µM | [7] 2.26 µM | [8] 23.2 µM | [9] 7.68 µM | [12] 23.1 µM | [15] 25.2 µM | [17] 22.9 µM | [18] 21.9 µM | [19] 13.3 µM

OCC(F)(F)C(F)(F)C(F)(F)C(F)(F)C(F)(F)C(F)(F)C(F)(F)C(F)(F)CO
active: [1] 188 nM | [16] 163 nM
inactive: all other assays above

NC(=O)C(F)(F)C(F)(F)C(F)(F)F
inactive: all assays above
